Assay results from PubChem BioAssay AID493170 (National Center for Advancing Translational Sciences (NCATS), 2011).
Inconclusive results are not listed. Active and inactive are the calls of the source. Calls follow the shape of the dose curve; as a rule, active = well fitted inhibition curve with a large enough effect; inconclusive = small, poorly fitted or top-dose-only effect, or effect the other way; inactive = flat fitted curve, though single readings scatter.

Molecular target: Ubiquitin carboxyl-terminal hydrolase 2 (Homo sapiens) (UniProt O75604)
Test: Ub-rhodamine 110 based assay for inhibitors Ubiquitin-specific Protease USP2a; also: nearly all actives have a fitted effect of over 50% in size
Conditions: USP2a Ub-rhodamine110 cleavage, fluorescence; series mostly up to 38.3 µM; activity change, negative = inhibition: at the top concentration
Method in brief: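 5 nM USP2a preincubated with compounds for 30 min at RT in 20 mM Tris-HCl pH 8.0, 2 mM CaCl2, 2 mM beta-mercaptoethanol, 0.05% CHAPS. Cleavage of 150 nM Ub-rhodamine 110 read kinetically (Ex 485/Em 531) for 7 min.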
% is scaled to controls: 0 for no effect and ±100 for the full control effect; potency is read from the fitted curve at half-maximal effect.

Ubiquitin carboxyl-terminal hydrolase 2 (Homo sapiens), sequence (O75604 whole entry, looked up): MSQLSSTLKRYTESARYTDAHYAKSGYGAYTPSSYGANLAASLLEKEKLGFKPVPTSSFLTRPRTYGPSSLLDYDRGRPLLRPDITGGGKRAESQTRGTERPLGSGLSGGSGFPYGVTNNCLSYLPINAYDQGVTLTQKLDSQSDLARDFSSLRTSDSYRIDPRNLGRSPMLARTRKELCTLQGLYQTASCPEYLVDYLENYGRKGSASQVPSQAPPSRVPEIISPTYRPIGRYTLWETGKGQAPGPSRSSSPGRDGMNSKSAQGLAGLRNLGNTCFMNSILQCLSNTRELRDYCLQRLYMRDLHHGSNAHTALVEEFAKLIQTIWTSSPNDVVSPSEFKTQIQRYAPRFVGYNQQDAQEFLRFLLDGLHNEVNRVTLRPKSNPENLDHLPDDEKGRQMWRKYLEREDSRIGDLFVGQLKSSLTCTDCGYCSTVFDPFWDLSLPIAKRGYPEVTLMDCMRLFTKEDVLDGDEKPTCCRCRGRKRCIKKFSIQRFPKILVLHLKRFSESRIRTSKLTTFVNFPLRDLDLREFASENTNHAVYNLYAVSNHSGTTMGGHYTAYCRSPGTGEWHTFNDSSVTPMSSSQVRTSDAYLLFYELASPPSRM

Activity change, negative = inhibition, inactive:
c1ccc(-c2nc3nc4ccccc4nc3n2Cc2ccco2)cc1 -15.9%
Cc1ccccc1N=C1NC(=O)CS1 1.95%
CC(C)c1ccc(NC(=O)C(c2ccc3c(c2)OCO3)N2CCCCC2)cc1 (stereo not given) -8.46%
CCc1cc2cccc(C)c2nc1SCC(=O)N1CCN(C(=O)c2ccco2)CC1 -16.4%
COc1ccc(S(=O)(=O)N2CCCCC2)cc1NC(=O)Cc1c[nH]c2ccccc12 -20.6%
COCc1cc(C)nc(OCC(=O)N/N=C\c2cc(C)n(-c3cccc(C(F)(F)F)c3)c2C)c1C#N -13.8%
CCOC(=O)C1CCN(CC(O)COc2ccc(C(C)(C)C)cc2)CC1 (stereo not given) 2.76%
CCOC(=O)N1CCN(S(=O)(=O)c2ccc(C)cc2)C1c1ccc(OC)cc1 (stereo not given) -18.1%
CCN1C(=O)C(NC(C)=O)c2cc(OC)ccc21 (stereo not given) -11.5%
CC(C)(C)NC(=O)C(c1ccco1)N(C(=O)c1ccc(CN2CCOCC2)o1)c1ccccc1 (stereo not given) -10.5%
COC(=O)N/N=C\c1cc(Br)ccc1OCc1ccccc1 -10.6%
Cc1ccc2[nH]c(=O)c(COC(=O)c3ccccn3)cc2c1 -8.08%
Cc1ccc(C(=O)NCc2ccc3c(c2)OCO3)cc1N1CCCC1=O -7.01%
Cc1nn(C)cc1CNC(=O)c1ccc(Br)o1 -7.67%
COc1ccc(NC(=O)C2CC(=O)OC2c2ccccc2)cc1 (stereo not given) -14.6%
CCC(C)(C)n1nnnc1C(c1ccc(C)cc1)N1CCCC1 (stereo not given) -8.02%
CCOc1cc(N2CCOCC2)c(OCC)cc1NC(=O)Cc1cn2ccsc2n1 16.1%
Cn1c(SCc2nc3ccccc3s2)nnc1-c1cccs1 -11.3%
CC(C)(C)OC(=O)C[C@H]1C/C=C\C[C@H](CC(=O)N(CCO)Cc2ccccc2)C(=O)NC[C@H](c2ccccc2)OC1=O -3.48%
O=C(NC12CC3CC(CC(C3)C1)C2)C1=COCCO1 4.63%
O=C(c1cccc(F)c1)N1CCN(S(=O)(=O)c2ccccc2)CC1 -1.48%
CC(=O)N1c2c(cc(Br)cc2S(=O)(=O)NCc2cccnc2)CC1C (stereo not given) -1.19%
CN(c1ccccc1)S(=O)(=O)c1ccc(Cl)c(C(=O)NCCc2c[nH]c3ccccc23)c1 -14.8%
COc1ccc(Cl)cc1S(=O)(=O)Nc1cccc(C(=O)O)c1 -1.12%
COc1ccc(C(=O)N/C(=C\c2cccs2)C(=O)N2CCN(C)CC2)cc1OC -5.24%
Cc1cc(NC(=O)c2cccc(S(=O)(=O)N(C)C)c2)n(-c2ccccn2)n1 -14.6%
O=C(COc1ccccc1)NCc1nnc(SCC(=O)Nc2nccs2)n1-c1ccccc1 6.68%
COc1ccc(C(=O)Nc2ccc(N3CCCC3)cc2)cc1OC -7.74%
FC(F)(F)c1cnc2c(c1)Nc1ccccc1S2 5.47%
CCN(Cc1ccncc1)C(=O)c1cccs1 -7.04%
O=C(O)CP(=O)(c1ccccc1)c1ccccc1 -4.26%
O=C(NC1CCCC1)C1C2C=CC(C2)C1C(=O)N1CCOCC1 (stereo not given) 2.69%

Potency, active:
Cc1cc(-c2csc(NCc3ccccc3)n2)c(C)n1C 8.91 µM
O=C(Nc1nc(-c2ccco2)c(-c2ccco2)s1)C1CC(=O)N(c2ccc3c(c2)OCCO3)C1 (stereo not given) 2.51 µM
O=C(COC(=O)c1c2c(nc3ccccc13)/C(=C/c1ccco1)CC2)NC1CCCC1 3.55 µM
O=C(CSc1nnc(SCc2ccccc2)s1)N/N=C/C=C/c1ccco1 6.31 µM
Cc1ccc(S(=O)(=O)Nc2ccccc2C(=O)Nc2nc(-c3ccc(F)cc3)cs2)cc1 7.08 µM
CNc1cccccc1=S 10 µM
CCOC(=O)c1c(-c2ccc(C)o2)csc1NC(=O)COC(=O)c1ccc(NC(N)=O)cc1 7.08 µM
Cc1cc(C(=O)OCC(=O)c2cccc([N+](=O)[O-])c2)c2cccc(C)c2n1 10 µM
